Where “and” joins values, the source holds several entries; their conditions need not be identical. Equal entries are not always repeated. The whole screen tested about 360,000 compounds, of which about 11,000 (3.1%) were called active. Cut-off read from the data, not from the text of the source: active = activity change below about -30%; inactive = the rest. The list comes from a sample in which actives are over-represented; it also holds similar structures and randomly drawn compounds. Where a structure was tested more than once in an assay, its records may differ in their call.
% is set by controls: 0 for no effect and ±100 for the full control effect.

For this assay, the target named is D(1A) dopamine receptor (Homo sapiens) (UniProt P21728). Nature of the assay: Antagonist of Human D 1 Dopamine Receptor: qHTS. To be noted: HEK293 TREx D1 cells, calcium flux, dopamine EC80; at 10 µM; stronger effect = lower value. An outline of the steps: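 Kinetic fluorescence of a calcium dye serves as the read-out. D1-expressing Hek293 Trex cells, induced overnight at 30 C, are exposed to compound for 180 s before an EC80 dopamine addition, then read 180 s further.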
Sequence of D(1A) dopamine receptor (Homo sapiens) (P21728 whole entry, looked up): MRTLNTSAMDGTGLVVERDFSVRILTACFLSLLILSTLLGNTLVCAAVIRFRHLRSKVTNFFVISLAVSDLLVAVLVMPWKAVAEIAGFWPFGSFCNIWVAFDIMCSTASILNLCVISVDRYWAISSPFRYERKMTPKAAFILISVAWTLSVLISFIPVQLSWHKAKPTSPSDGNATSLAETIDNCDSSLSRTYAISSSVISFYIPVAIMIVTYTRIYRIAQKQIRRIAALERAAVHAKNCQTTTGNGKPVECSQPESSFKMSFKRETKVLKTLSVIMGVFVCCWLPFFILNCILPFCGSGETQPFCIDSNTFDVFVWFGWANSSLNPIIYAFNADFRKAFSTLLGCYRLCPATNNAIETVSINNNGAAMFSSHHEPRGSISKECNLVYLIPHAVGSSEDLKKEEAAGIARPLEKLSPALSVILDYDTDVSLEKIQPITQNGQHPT
As for `N#CN1CCC(NS(=O)(=O)c2cccc(F)c2)C1` (stereo not drawn), the activity change, negative = inhibition is -5.93% (inactive). To `COc1ccc(C(CCNCc2ccccc2F)c2ccc(F)cc2)cc1` (stereo not drawn) belongs -7.29% (inactive); to `CCOc1ccccc1C1CC(c2ccccc2)Nc2nc(N)nn21` (stereo not drawn), -30.1% (active). `O=C(Nc1ccc(F)cc1F)c1cnn(-c2ccc(F)cc2)c1-n1cccc1`: the activity change, negative = inhibition was 1.78% (inactive). On to `Cc1ccc(Cn2c(=O)n(CCCC(=O)NCc3ccccc3Cl)c(=O)c3ccccc32)cc1`, for which the activity change, negative = inhibition is 5.86% (inactive). As to `CC(CNc1ccc([N+](=O)[O-])cc1)NC(=O)c1ccccc1Br` (stereo not drawn), the activity change, negative = inhibition is -2.12% (inactive). To `S=C(NCCc1ccccc1)NCC1CCCO1` (stereo not drawn) belongs 5.26% (inactive); to `Cc1ccc(C(=O)CS(C)(=O)=O)cc1`, -33.3% (active); to `C=CCN1C(=NC(=O)COc2ccccc2)SC2CS(=O)(=O)CC21` (stereo not drawn), 5.52% (inactive). For `Cc1ccc(C(=O)CSc2nc(-c3ccccc3)nc3c2CCCC3)c(C)c1`, the activity change, negative = inhibition was 17.2% (inactive).

Take `COc1ccc(C2=NOC(COC(=O)c3ccc4ccccc4n3)C2)cc1` (stereo not drawn): the activity change, negative = inhibition was -39.5% (active). `COc1ccc(S(=O)(=O)Nc2cccc3cccnc23)c(N)c1`: the activity change, negative = inhibition was 8.2% (inactive). With `CCOc1cc(C2C(C(=O)OC)=CN(C3CCCC3)C=C2C(=O)OC)cc(Br)c1O`, the activity change, negative = inhibition is -30.9% (active). `COc1cccc(C(=O)Nc2ccc(-c3cc(C(F)(F)F)nn3-c3ccccc3)cc2)c1`: the activity change, negative = inhibition is -9.33% (inactive). To `COc1cc(Cl)ccc1OCc1cc(C(=O)N(C)CCc2c(C)n[nH]c2C)no1` belongs -50% (active). On to `CCC(=O)N1CCc2cc(S(=O)(=O)NC(C(=O)NCCc3ccc(C)cc3)C(C)C)ccc21` (stereo not drawn), for which the activity change, negative = inhibition was 14.4% (inactive). In the case of `CCOC(=O)c1[nH]c2ccc(OC)cc2c1NC(=O)N1CCOCC1` it was -7.34% (inactive); in that of `COCCN(Cc1ccccc1)C(=O)Cc1ccc(S(=O)(=O)N2CCOCC2)s1`, -46% (active); in that of `COc1cc(-n2c(C)nc3cc(C(=O)NCc4ccco4)ccc32)cc(OC)c1OC`, -14.8% (inactive).

`COc1ccc(Cl)cc1S(=O)(=O)N1CCC(c2ccncc2)CC1`: the activity change, negative = inhibition was 8.07% (inactive). On to `Cc1nc2nc(SCC(=O)N(Cc3ccccc3)C(C)C)nn2c(C)c1Cc1ccccc1Cl`, for which the activity change, negative = inhibition is -7.72% (inactive).

With `Cc1n[nH]c(C)c1S(=O)(=O)N1CCCC(C(=O)Nc2ccc(Br)cc2)C1` (stereo not drawn), the activity change, negative = inhibition was 2.22% (inactive) and -57.1% (active).

Regarding `CCOC(=O)C1CCN(C(=O)CSc2c3c(nc4ccc(Cl)cc24)CCCC3)CC1`, the activity change, negative = inhibition was -13.5% (inactive).

For `COc1ccc(Cn2c(C(=O)O)c(CNCCc3cccs3)c3ccc(OC)cc32)cc1`, the activity change, negative = inhibition was 9.72% (inactive).

Turning to `COc1ccc(C(=O)C2CCCN(C(=O)c3cnsn3)C2)c(C)c1` (stereo not drawn), the activity change, negative = inhibition is 22.1% (inactive). To `COc1cccc(N2CCN(C(=O)CCCCCn3c(=O)[nH]c4ccccc4c3=O)CC2)c1` belongs -11.8% (inactive). For the compound `O=C(O)c1cccnc1Sc1ncnc2sc3c(c12)CCC3`, the activity change, negative = inhibition was 11.4% (inactive). In the case of `CC(C)CNC(=S)Nc1ccc(F)cc1` it was 12.4% (inactive); in that of `Cc1ccc(-c2noc(CSc3nnc(-c4ccc(Cl)cc4)n3C)n2)cc1`, 0.344% (inactive); in that of `O=C(CCSCc1cccc(F)c1)NCc1ccccc1`, -0.666% (inactive). Take `Cc1ccc2oc(C(=O)Nc3ccc(S(=O)(=O)N4CCCCCC4)cc3)cc(=O)c2c1`: the activity change, negative = inhibition was -13.8% (inactive). With `CC(=O)c1ccc(NC(=O)C2CC(=O)Nc3nc4ccccc4n32)cc1` (stereo not drawn), the activity change, negative = inhibition was -16% (inactive). On to `CCOC(=O)c1cnc(-n2nc(C)cc2C)nc1NNc1cc(C)nc(-c2ccccc2)n1`, for which the activity change, negative = inhibition is -5.98% (inactive).

Consider `Cc1nnc(C)n1-c1ccc(C(=O)Nc2cccc(Br)c2)cc1`, for which the activity change, negative = inhibition is -6.55% (inactive). Consider `CCN(c1ccccc1)S(=O)(=O)c1cccc(C(=O)NCc2ccccc2CN2CCOCC2)c1`, for which the activity change, negative = inhibition is -31.4% (active).

On to `COc1ccc(-n2nnnc2SCC(=O)c2ccc(OC)c(OC)c2)cc1`, for which the activity change, negative = inhibition was 16.4% (inactive). With `OCCC1CN(Cc2cnc(-c3ccccc3)s2)CCN1CCc1ccccc1` (stereo not drawn), the activity change, negative = inhibition was -3.13% (inactive).

As for `Cc1nnc(NC(=O)C(c2ccccc2)c2ccccc2)s1`, the activity change, negative = inhibition was 0.172% (inactive).

Regarding `CCn1cc(C(=O)NCc2ccccc2)c(=O)c2cc(S(=O)(=O)N3CCCCC3)ccc21`, the activity change, negative = inhibition is 1.17% (inactive). As to `CCc1cccc(NC(=O)CSc2nccn2C)c1`, the activity change, negative = inhibition was 6.16% (inactive). With `COC(=O)C1=CN(Cc2ccc(OC)cc2)C=C(C(=O)OC)C1c1ccc(O)c(OC)c1`, the activity change, negative = inhibition was 11.1% (inactive). `CCc1ccc(NC(=O)CN2C(=O)CCSc3ccc(S(=O)(=O)N4CCCC4)cc32)cc1`: the activity change, negative = inhibition was 4.1% (inactive). In the case of `Cc1oc(-c2ccccc2F)nc1CN1CCC(C(=O)NCCc2ccc(Cl)cc2)CC1`, the activity change, negative = inhibition was -10.2% (inactive). To `CN(CC(=O)NCC(c1ccccc1)N1CCCC1)S(=O)(=O)c1ccc(Cl)cc1` (stereo not drawn) belongs 12.1% (inactive); to `Cc1ccc2c(cnn2C(=O)CCC(=O)NC2CCCC2)c1`, -47.2% (active); to `COc1cccc(COC(=O)C2CCN(S(=O)(=O)c3cccs3)CC2)c1OC`, -15.5% (inactive). For the compound `Cc1cc(C)cc(NC(=O)CCCc2nc(-c3ccccc3Cl)no2)c1`, the activity change, negative = inhibition was 5.87% (inactive). Take `CCOc1ccc(NC(=O)Cn2cc(C(=O)c3ccc(C)cc3)c(=O)c3cc4c(cc32)OCCO4)cc1`: the activity change, negative = inhibition is 4.79% (inactive). Take `COc1ccc(CCN2C(=O)c3[nH]nc(-c4ccccc4O)c3C2c2ccc(C)cc2)cc1OC` (stereo not drawn): the activity change, negative = inhibition is -3.51% (inactive). For the compound `COc1ccc(NC(C(=O)Nc2cccc(C(C)=O)c2)c2ccccc2)cc1` (stereo not drawn), the activity change, negative = inhibition was 0.474% (inactive).

As for `COc1ccc2c(c1)c(=O)c(S(=O)(=O)c1ccc(F)cc1)cn2CC(=O)Nc1ccc(C)cc1C`, the activity change, negative = inhibition is -20% (inactive). On to `FC(F)(F)Oc1ccc(NC(=S)NCc2ccccc2)cc1`, for which the activity change, negative = inhibition was -19.3% (inactive).

Regarding `COc1cc(OC)cc(C(=O)NCCSCc2ccco2)c1`, the activity change, negative = inhibition is 4.54% (inactive). As to `CN(CC1CCCO1)S(=O)(=O)c1ccc(C(=O)Nc2ccc(F)cc2)cc1` (stereo not drawn), the activity change, negative = inhibition was -41.6% (active). Regarding `COc1ccc(C(=O)NC2CC2)cc1OC1CCN(C/C=C/c2ccccc2)CC1`, the activity change, negative = inhibition is -56.2% (active). In the case of `CCN(CC)CCN(C(=O)c1ccc(N2C(=O)CCC2=O)cc1)c1nc2cc3c(cc2s1)OCO3`, the activity change, negative = inhibition was 6.3% (inactive). On to `Cc1cc(C(=O)Nc2cccc(C(F)(F)F)c2)c2c(C)nn(-c3cccc(F)c3)c2n1`, for which the activity change, negative = inhibition was -34.4% (active). As to `CCOc1ccc(Nc2nc3c(S(=O)(=O)c4cccc(Cl)c4)nnn3c3ccsc23)cc1`, the activity change, negative = inhibition was -38.1% (active).

Source of the values: PubChem BioAssay AID504652 (National Center for Advancing Translational Sciences (NCATS), 2011).
